Whole data set: some 81,000 sequences, median “one-hybrid fitness for binding NBS DNA” near -0.1, cut for the highest 2% near 0.36. The sample holds the highest values, similar sequences and a random draw of the others, so the mix is not that of the screen.
B1: Caulobacter ParB omega fusion; a variant is named by its letters at X, in order, B8GW30 (parent)
chain: MESVVVGEPGMSEGRRGLGRGLSALLGEVDAAPAQAPGEQLGGSREAPIEILQRNPDQPRRTFREEDLEDLSNSIREKGVLQPILVRPSPDTAGEYQIVAGERAWRAAQRAGLKTVPIMVRELDDLAVLEIGIIENVQRADLNVLEEALSYKVLMEKFERTQENIAQTIGKSXSHVANXMRLLXLPDEVQSYLVSGELTAXHARAIAAAADPVALAKQIIEGGLSVRETEALARKAPNLSAGKSKGGRPPRVKDTDTQALESDLSSVLGLDVSIDHRGSTGTLTITYATLEQLDDLCNRLTRGI

Variants of: B1
Test: one-hybrid fitness for binding NBS DNA (the Noc-binding site; scaled: cognate 1, non-cognate 0); higher = stronger binding
Details: with NBS DNA site
How it was run: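 Fitness is the rescaled log change in variant-to-wild-type read ratio, measured by Illumina sequencing of plasmids before and after bacterial one-hybrid selection. The scale puts cognate at 1 and non-cognate at 0. Selection of Caulobacter ParB libraries, four specificity codons randomised, took place in E. coli USO with a HIS3 reporter, site 19 bp from the promoter, over 48 hours at 37°C on M9-minus-histidine with 0.1 mM IPTG and 5 mM 3-AT.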

| Variant | one-hybrid fitness for binding NBS DNA |
| --- | --- |
| YDCG | ≤ 0.2 |
| IGGI | ≤ 0.2 |
| EAAG | ≤ 0.2 |
| QLYR | 0.425 |
| QLER | 0.266 |
| QLRD | ≤ 0.2 |
| QLAP | ≤ 0.2 |
| QLSP | ≤ 0.2 |
| QLAR | 0.478 |
| QLPR | 0.232 |
| QLSN | ≤ 0.2 |
| QLIR | 0.294 |
| QLRR | 0.943 |
| QLSR | 0.464 |
| QLFR | 0.329 |
| CSWC | ≤ 0.2 |
| YYPG | ≤ 0.2 |
| WYCF | ≤ 0.2 |
| HGNS | ≤ 0.2 |
| FIMG | ≤ 0.2 |
| PPDN | ≤ 0.2 |
| GYQT | ≤ 0.2 |
| DTTS | ≤ 0.2 |
| TWKT | ≤ 0.2 |
| SACG | ≤ 0.2 |
| QLHH | ≤ 0.2 |

| Variant | one-hybrid fitness for binding NBS DNA |
| --- | --- |
| QLLR | 0.415 |
| QLLS | ≤ 0.2 |
| QLCR | 0.468 |
| QLCP | ≤ 0.2 |
| QLHP | ≤ 0.2 |
| QLCD | ≤ 0.2 |
| QLQD | ≤ 0.2 |
| QLQH | ≤ 0.2 |
| QLHR | 0.519 |
| QLQR | 0.483 |
| QLLP | ≤ 0.2 |
| LLRD | ≤ 0.2 |
| RCWE | ≤ 0.2 |
| ILMW | ≤ 0.2 |
| QNKK | ≤ 0.2 |
| WACV | ≤ 0.2 |
| ARFF | ≤ 0.2 |
| YTQC | ≤ 0.2 |
| KEGR | ≤ 0.2 |
| VEDR | ≤ 0.2 |
| QLGD | ≤ 0.2 |
| QLGN | ≤ 0.2 |
| QLGR | 0.496 |
| NTCV | ≤ 0.2 |
| LCVN | ≤ 0.2 |
| QTHG | 0.234 |

| Variant | one-hybrid fitness for binding NBS DNA |
| --- | --- |
| QTHC | 0.248 |
| QCHT | 0.551 |
| QPHT | ≤ 0.2 |
| QFHT | ≤ 0.2 |
| QTHT | 0.648 |
| QLHT | 0.393 |
| QIHT | 0.425 |
| QIHK | ≤ 0.2 |
| QIHN | ≤ 0.2 |
| QLHG | ≤ 0.2 |
| NTKL | ≤ 0.2 |
| YMTV | ≤ 0.2 |
| HSGS | ≤ 0.2 |
| THQS | ≤ 0.2 |
| HCNT | ≤ 0.2 |
| MGAT | ≤ 0.2 |
| QWHT | ≤ 0.2 |
| QNHT | ≤ 0.2 |
| QHHT | 0.419 |
| QHHK | ≤ 0.2 |
| QAHF | ≤ 0.2 |
| QAHC | ≤ 0.2 |
| QAHT | 0.414 |
| QHHY | ≤ 0.2 |
| QSHT | 0.429 |
| PYTI | ≤ 0.2 |

| Variant | one-hybrid fitness for binding NBS DNA |
| --- | --- |
| TEKH | ≤ 0.2 |
| AHRE | ≤ 0.2 |
| QKNR | 0.747 |
| QKNF | ≤ 0.2 |
| QKDR | 0.425 |
| QKDF | ≤ 0.2 |
| QKNC | 0.201 |
| SPCS | ≤ 0.2 |
| VPAP | ≤ 0.2 |
| YAMK | ≤ 0.2 |
| GQTK | ≤ 0.2 |
| INGE | ≤ 0.2 |
| QVDS | ≤ 0.2 |
| QVNR | 0.465 |
| QVQS | ≤ 0.2 |
| QVQN | ≤ 0.2 |
| QVND | ≤ 0.2 |
| QVYS | 0.202 |
| QVNN | ≤ 0.2 |
| QVRD | ≤ 0.2 |
| QVNS | 0.377 |
| QVQR | 0.368 |
| QVRS | 0.482 |
| QVDR | ≤ 0.2 |
| SVQD | ≤ 0.2 |
| CSRY | ≤ 0.2 |

| Variant | one-hybrid fitness for binding NBS DNA |
| --- | --- |
| EQAR | ≤ 0.2 |
| RYPY | ≤ 0.2 |
| WMPP | ≤ 0.2 |
| AHEF | ≤ 0.2 |
| GQCW | ≤ 0.2 |
| EIHG | ≤ 0.2 |
| GPST | ≤ 0.2 |
| VMSA | ≤ 0.2 |
| LYRR | ≤ 0.2 |
| GDTA | ≤ 0.2 |
| QVSD | ≤ 0.2 |
| QVGD | ≤ 0.2 |
| QVGR | 0.426 |
| QVRR | 0.77 |
| QVAH | ≤ 0.2 |
| QVGP | ≤ 0.2 |
| QVAR | 0.384 |
| QVLR | 0.305 |
| QVFR | 0.302 |
| QVYR | 0.306 |
| QVSN | ≤ 0.2 |
| QVSR | 0.38 |
| GHLS | ≤ 0.2 |
| CPPV | ≤ 0.2 |
| SSGL | ≤ 0.2 |
| QAQG | ≤ 0.2 |

| Variant | one-hybrid fitness for binding NBS DNA |
| --- | --- |
| VSSH | ≤ 0.2 |
| ELVL | ≤ 0.2 |
| DGRA | ≤ 0.2 |
| PHAM | ≤ 0.2 |
| TTRG | ≤ 0.2 |
| QVHD | ≤ 0.2 |
| QVHR | 0.436 |
| QVHN | ≤ 0.2 |
| QVVR | 0.285 |
| QVKG | ≤ 0.2 |
| QVKR | 0.786 |
| SFPV | ≤ 0.2 |
| PNKV | ≤ 0.2 |
| CGYT | ≤ 0.2 |
| FDPN | ≤ 0.2 |
| SLHW | ≤ 0.2 |
| LCKR | 0.207 |
| LRKR | 0.452 |
| LRDR | ≤ 0.2 |
| LRYR | ≤ 0.2 |
| LRRR | 0.483 |
| LRVR | 0.207 |
| LRGN | ≤ 0.2 |

From a collection of fitness landscapes (doi:10.1016/j.celrep.2020.107928)
